Source: PubChem (National Center for Advancing Translational Sciences (NCATS))
L3MBTL1 block – inhibitors of human L3MBTL1. AlphaScreen L3MBTL1–H3K9me1 peptide binding. Potency, µM (series often up to 57.1 µM), usual class: inhibitors. 230,000 compounds, 0.66% hits. AID 485360; note: nearly all actives have a fitted effect of over 60% in size
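Read-out is AlphaScreen signal from streptavidin donor and nickel chelate acceptor beads (10 ug/mL final each) bridging L3MBTL1 (50 nM) and biotinylated K9-monomethylated H3(1-15) peptide (75 nM), after 30 min compound exposure at room temperature.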
PLK1 PBD inh – blocks phosphopeptide binding to human PLK1 polo-box domain. P53350. AID 720504. Potency, µM, hits mostly inhibitors. Plk1 PBD binding of FITC phosphopeptide, fluorescence polarization. 360,000 compounds, 2.8% hits; note: series mostly up to about 57 µM; nearly all actives have a fitted effect of over 65% in size
HP1b binding inh – blocks HP1-beta chromodomain binding to methylated histone tails. AlphaScreen HP1-beta / biotin-H3K9me3 peptide binding. Potency, µM (highest dose often 114 µM), actives largely listed as inhibitors. 390,000 compounds, 0.56% hits. AID 540317; note: nearly all actives have a fitted effect of over 70% in size
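Compound inhibition of the preformed complex between 50 nM HP1-beta and 50 nM biotinylated H3K9me3 peptide was read by AlphaScreen. Buffer was PBS pH 7.4 with 0.01% Tween-20. Incubations ran 30 min at room temperature, with 10 ug/mL donor/acceptor beads.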
VDR inhibitor – inhibitors of human vitamin D receptor | Potency, µM, most hits filed as inhibitors | AID 504847 | 400,000 compounds, 0.93% hits | VDR-SRC2-3 peptide fluorescence polarization, 2 h | P11473
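FP read-out; VDR + SRC2-3 coactivator peptide; 23 nl compound by pintool; 2 h RT incubation; reagents held at 4 deg C, protected from light.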
BAZ2B inh – BAZ2B (human) inhibition; AlphaScreen BAZ2B-H3K14Ac peptide displacement; Potency, µM (doses to about 114 µM), usual class: inhibitors; 360,000 compounds, 4.4% hits; AID 504333; note: nearly all actives have a fitted effect of over 60% in size
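AlphaScreen displacement: compounds (up to 110uM) incubated 30 min at room temperature with a preformed 50 nM BAZ2B/50 nM biotinylated H3K14Ac peptide complex in PBS pH 7.4 with Tween-20. Donor and acceptor beads at 10 ug/mL final added, 20 min light-protected before reading.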
JMJD2A Tudor – blocks the human JMJD2A Tudor domain; AID 504339; 390,000 compounds, 4.4% hits; AlphaScreen JMJD2A-Tudor / H3K4me3 peptide binding; Potency, µM (titrated, usually from 114 µM), most hits filed as inhibitors; note: nearly all actives have a fitted effect of over 50% in size
Target sequence (O75164 whole entry, looked up, the tested form may be a part): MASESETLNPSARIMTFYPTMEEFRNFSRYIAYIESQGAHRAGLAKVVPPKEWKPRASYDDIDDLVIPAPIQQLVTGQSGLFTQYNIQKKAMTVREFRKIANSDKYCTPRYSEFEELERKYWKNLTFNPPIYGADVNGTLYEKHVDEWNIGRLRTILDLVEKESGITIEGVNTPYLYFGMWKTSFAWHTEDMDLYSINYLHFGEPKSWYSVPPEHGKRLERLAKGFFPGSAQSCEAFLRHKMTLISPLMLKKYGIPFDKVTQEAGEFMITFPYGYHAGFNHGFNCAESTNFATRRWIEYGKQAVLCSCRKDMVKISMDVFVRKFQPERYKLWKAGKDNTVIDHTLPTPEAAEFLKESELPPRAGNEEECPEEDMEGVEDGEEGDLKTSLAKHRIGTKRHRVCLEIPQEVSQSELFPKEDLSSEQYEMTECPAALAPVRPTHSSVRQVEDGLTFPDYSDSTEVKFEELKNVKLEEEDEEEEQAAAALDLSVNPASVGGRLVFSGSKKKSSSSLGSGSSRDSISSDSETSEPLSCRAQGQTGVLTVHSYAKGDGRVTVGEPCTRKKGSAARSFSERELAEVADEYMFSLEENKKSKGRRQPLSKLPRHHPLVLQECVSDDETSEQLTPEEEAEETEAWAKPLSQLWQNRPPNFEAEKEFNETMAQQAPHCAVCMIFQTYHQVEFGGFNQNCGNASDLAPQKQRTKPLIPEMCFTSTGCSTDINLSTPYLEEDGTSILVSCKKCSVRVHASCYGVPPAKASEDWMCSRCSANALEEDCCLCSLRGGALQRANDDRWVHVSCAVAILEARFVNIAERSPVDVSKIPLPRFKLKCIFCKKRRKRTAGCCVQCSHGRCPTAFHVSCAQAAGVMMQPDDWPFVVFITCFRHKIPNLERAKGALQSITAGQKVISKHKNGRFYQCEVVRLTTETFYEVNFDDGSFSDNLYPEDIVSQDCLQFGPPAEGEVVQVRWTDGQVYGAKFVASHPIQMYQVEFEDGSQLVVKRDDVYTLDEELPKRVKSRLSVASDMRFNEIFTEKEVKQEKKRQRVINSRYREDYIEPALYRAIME
Large screens that a line does not name were inactive. Shown are actives, neighbours in structure and some others; about 6.9% of the full set was active somewhere. Calls come from the whole dose curve; as a rule, active = well fitted curve in the direction sought with a large enough effect; inconclusive = small, poorly fitted or top-dose-only effect, or another doubt; inactive = no such curve, though single readings can be large; an effect the other way counts as inactive or inconclusive.

CCn1c(-c2sc(-c3ccccc3)nc2C)n[nH]c1=S	JMJD2A Tudor 18µM
CCc1ccccc1NC(=O)CSc1ncc2c(n1)-c1ccccc1N(Cc1ccc(C)cc1)S2(=O)=O	none (no result: L3MBTL1 block, PLK1 PBD inh)
COc1ccc(C(=O)CSC#N)cc1OC	PLK1 PBD inh 23.8µM, VDR inhibitor inconclusive
COc1cc(C2/C(=C(/O)c3ccccc3)C(=O)C(=O)N2c2ccccn2)ccc1O (stereo not drawn)	JMJD2A Tudor inconclusive
C[C@@H](Nc1nc(Cl)nc2nc[nH]c12)c1ccccc1	VDR inhibitor inconclusive (no result: L3MBTL1 block, PLK1 PBD inh, BAZ2B inh)
c1ccc(CNC2CC3CCC2C3)cc1 (stereo not drawn)	none (no result: L3MBTL1 block, BAZ2B inh)
N=c1c(S(=O)(=O)c2ccccc2)cc2c(=O)n3ccccc3nc2n1C1CCCCC1	PLK1 PBD inh 21µM, HP1b binding inh inconclusive, JMJD2A Tudor inconclusive (no result: L3MBTL1 block, BAZ2B inh)
O=C(O)c1cc(-c2ccc(-c3c(-c4ccc5c(c4)OCO5)noc3-c3ccsc3)cc2)nc2ccccc12	PLK1 PBD inh 17µM, VDR inhibitor inconclusive, BAZ2B inh inconclusive, JMJD2A Tudor 89µM
OC(CNCc1ccc(-c2ccccc2)cc1)c1ccccc1 (stereo not drawn)	none
O=C1c2cc(Br)ccc2N(Cc2ccc(Br)cc2)S(=O)(=O)C1c1cc(Cl)c(Cl)cc1[N+](=O)[O-] (stereo not drawn)	L3MBTL1 block inconclusive, PLK1 PBD inh 21µM, HP1b binding inh inconclusive, JMJD2A Tudor 35µM (no result: BAZ2B inh)
COc1cc(/C=C2/NC(=O)N(CC(=O)Nc3cccc(C)c3)C2=O)ccc1OCC(N)=O	PLK1 PBD inh 27µM, HP1b binding inh inconclusive, VDR inhibitor inconclusive, JMJD2A Tudor 20µM
COc1ccccc1/C=N\Nc1ccccc1[N+](=O)[O-]	HP1b binding inh 13µM, BAZ2B inh 3.2µM, JMJD2A Tudor 8.9µM
COc1cccc(CNS(=O)(=O)c2cc3[nH]c(=O)c(=O)[nH]c3cc2C)c1	none (no result: L3MBTL1 block, PLK1 PBD inh)
CNc1cc(-c2ccccc2C)ncn1	VDR inhibitor 50.1µM (no result: L3MBTL1 block, PLK1 PBD inh, HP1b binding inh, BAZ2B inh, JMJD2A Tudor)
O=C(C1CCN(Cc2cc(Cl)ccc2O)CC1)N1CCN(Cc2ccccc2)CC1	HP1b binding inh inconclusive, BAZ2B inh inconclusive, JMJD2A Tudor 3.5µM
Cc1ccc(N/N=C(\C#N)C(N)=S)cc1C	VDR inhibitor inconclusive, BAZ2B inh 44.7µM, JMJD2A Tudor inconclusive
C/C(=C\C(=O)c1c(O)cc(C)oc1=O)N(C)C	L3MBTL1 block inconclusive, PLK1 PBD inh 30µM
CCN(CC)c1ccc(/C=N/Nc2nc3ccccc3[nH]2)cc1	L3MBTL1 block inconclusive, HP1b binding inh inconclusive, BAZ2B inh 10µM, JMJD2A Tudor 56µM
COc1ccc(CCNC(=O)Cn2ncc3c(C)n(Cc4ccccc4F)c(C)c3c2=O)cc1OC	none (no result: L3MBTL1 block, PLK1 PBD inh)
Cc1ccc(C)n1-c1nnc(N2CCCC(C(=O)NCc3ccc(F)cc3)C2)s1 (stereo not drawn)	none (no result: L3MBTL1 block, PLK1 PBD inh)
Cc1oc(-c2ccc(C(=O)Nc3cccc(C(F)(F)F)c3)cc2)nc1CSc1ccccc1	none (no result: L3MBTL1 block, PLK1 PBD inh)
COc1ccc(C2c3ccccc3Oc3ncn(CCN4CCOCC4)c(=N)c32)cc1OC (stereo not drawn)	none (no result: L3MBTL1 block, PLK1 PBD inh, HP1b binding inh, VDR inhibitor, BAZ2B inh)
O=C(Nc1ccccc1C(=O)Nc1nnc(C(F)(F)F)s1)c1ccccc1Cl	PLK1 PBD inh 27µM
O=C(CSc1n[nH]c(-c2ccccn2)n1)Nc1ccc(F)cc1	BAZ2B inh 4µM, JMJD2A Tudor 5.6µM (no result: L3MBTL1 block)
CCOc1ccc(CN2CCN(c3ncnc4scc(-c5ccccc5)c34)CC2)cc1	JMJD2A Tudor inconclusive (no result: L3MBTL1 block)
O=C(CCl)c1ccc2c(c1)CCN2C(=O)C1CC1	BAZ2B inh inconclusive (no result: PLK1 PBD inh, HP1b binding inh, VDR inhibitor, JMJD2A Tudor)
CCOc1cccc(N(C(=O)C2COc3ccccc3O2)C(C(=O)NC2CCCCC2)c2ccc(O)cc2)c1 (stereo not drawn)	none
COc1ccc(CN(C)C(=O)c2cccc(NC(=O)CC3SC(N4CCCCC4)=NC3=O)c2)c(OC)c1 (stereo not drawn)	none (no result: L3MBTL1 block, BAZ2B inh)
CC(=O)NC(c1ccc(Cl)cc1Cl)c1ccc2cccnc2c1O (stereo not drawn)	VDR inhibitor inconclusive, BAZ2B inh 28µM, JMJD2A Tudor 28µM
Cc1ccc(NC(=O)c2cc(S(=O)(=O)N3CCc4ccccc43)cn2C)c(Cl)c1	none (no result: L3MBTL1 block, PLK1 PBD inh)
CC(=O)Nc1ccc(NC(=S)NC(=O)C2CCCC2)cc1	none (no result: L3MBTL1 block)
O=C(NCc1cccnc1)c1ccc(-c2ccccc2[N+](=O)[O-])o1	none
Cc1ccc(NC(=O)C2CC(=O)Nc3ncnn32)cc1Cl (stereo not drawn)	PLK1 PBD inh 26.7µM (no result: L3MBTL1 block)
Cc1cc(C)c(OCCCCNCc2ccccc2)c(Cl)c1	BAZ2B inh 56µM, JMJD2A Tudor 1.4µM
O=[N+]([O-])c1ccc(/C=C/C2=NN(c3ccccc3)C(c3ccco3)C2)cc1 (stereo not drawn)	BAZ2B inh 50.1µM, JMJD2A Tudor inconclusive
CC(C)CSC1=NSC2=NC(=O)/C(=C\c3coc4ccccc4c3=O)C(=N)N12	PLK1 PBD inh 17µM, VDR inhibitor 79µM, BAZ2B inh 79µM (no result: L3MBTL1 block)
